We go through 14 compounds from PubChem BioAssay (NCI).

About 83,000 compounds went through this panel and 20% of them were active in at least one assay; those are over-represented in the sample as a whole.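 Percent growth is the endpoint: 0 to 100 indicates growth inhibition (40 means 60% inhibition), 0 means no net growth, and negative values indicate cell death.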 Unmarked numbers belong to inactive results. The source made the active and inactive calls. The calls were made as follows: active = growth percent below 10; inactive = the rest.

Holding throughout (experiment): NCI-60 one-dose screen, 48 h (100 = growth as untreated, 0 = no growth, -100 = all killed)
What all share (details): 10 µM unless noted

For assay [1], the system named is RPMI-8226 leukemia.
For assay [2], the system named is OVCAR-8 ovarian.
Assay [3] has as its system OVCAR-5 ovarian.
The test system of assay [4] is OVCAR-4 ovarian.
The test system of assay [5] is SK-OV-3 ovarian.
The test system of assay [6] is IGROV1 ovarian.
For assay [7], the system named is OVCAR-3 ovarian.
The subject of assay [8] is HS 578T breast.
The test system of assay [9] is NCI/ADR-RES ovarian.
Assay [10] concerns T-47D breast.

For the compound `O=c1oc2ccc(F)cc2c(=O)n1-c1ccc(F)cc1F`, the growth in assay [1] is 5.47% (active); in [2] it was 23.3%; in assay [3], 64.8%; in assay [4] it was 11.9%; in assay [5] it was -4.73% (active); in assay [6] it was 30.1%. The growth in assay [7] was 4.14% (active); in assay [8] it was 12.8%; in assay [9], 18.9%; in assay [10], -11.9% (active).
Consider `O=c1cc(NC2CCN(CCCc3ccccc3)CC2)c2cc(Cl)ccc2o1`, for which the growth in assay [1] was -8.63% (active); in assay [2], -0.533% (active); in [3], 30.5%; in assay [4] it was 12.7%; in assay [5], 4.31% (active); in [6], -4.09% (active). Besides, the growth was -16.6% (active) in assay [7], 2.69% (active) in assay [8], 6.68% (active) in [9] and 4.55% (active) in [10].
`CCCCOCc1cc(CN2CCN(C)CC2)c(O)c2ncccc12`: the growth in assay [1] is 48.2%; in assay [2], 27.1%; in [3] it was 73%; in [4] it was 31.1%; in [5], 42.5%; in [6] it was 80.8%. Further, the growth in assay [7] is 23.9%; in assay [8], 79.3%; in [9] it was 5.45% (active); in assay [10] it was 67.3%.
Turning to `CCOc1ccccc1CN1CCc2nc3cc(C(C)(C)C)[nH]n3c(=O)c2C1`, the growth was 101% in assay [1]; 103% in assay [2]; 97.9% in assay [3]; 101% in assay [4]; 110% in [5]; 99.5% in assay [6]. The growth in assay [7] is 106%; in [8] it was 100%; in [9] it was 91.8%; in assay [10] it was 98.6%.
As for `CCOc1ccc2nc(C)cc(Nc3ccc(Br)cc3)c2c1`, the growth in assay [1] is 82.6%; in assay [2] it was 97.9%; in assay [3], 97.7%; in assay [4], 82.2%; in assay [5], 101%; in assay [7], 107%. Further, the results for the growth in [8], in assay [9] and in [10] were 117%, 95.4% and 97.1%, respectively.
With `Cc1cc2c(c(C)c1Cl)C(=O)/C(=C/c1ccco1)O2`, the growth in assay [1] is 87%; in assay [2] it was 102%; in assay [3], 114%; in [4], 63.3%; in assay [6], 59.2%; in assay [7] it was 104%. Further, the growth in assay [8] was 98.8%; in [9], 104%.
Turning to `CCCCC(O)(c1ccc(Cl)cc1)C(CN1CCOCC1)c1ccc(Cl)cc1` (stereo not given), the growth in assay [1] was 18.5%; in assay [2], 22.3%; in assay [3] it was 83.1%; in assay [4], 32%; in assay [5], 81.1%; in assay [6], 40%. In addition, the growth in assay [7] is 3.29% (active); in [8] it was 40%; in [9] it was 29.9%; in assay [10], 32%.
As for `O=C(Nc1ccc(F)cc1F)c1cc(Br)ccc1O`, the growth is -10.4% (active) in assay [1]; 8.63% (active) in assay [2]; -7.85% (active) in [3]; -0.761% (active) in [4]; -21.8% (active) in [5]; 15.5% in [6]. Moreover, the growth is 0.111% (active) in [7], 10.2% in assay [8], 1.62% (active) in assay [9] and -20.1% (active) in [10].
As to `O=C(O)CCCN1C(=O)C2C3CCC(C3)C2C1=O` (stereo not given), the growth in [1] is 108%; in assay [2], 103%; in [3], 104%; in [4] it was 109%; in [5] it was 103%; in assay [6], 102%. Further, the growth is 112% in [7], 115% in assay [8], 108% in [9] and 101% in assay [10].
On to `FC(F)(F)c1cccc(Nc2nc3ccccc3nc2Nc2cccc(C(F)(F)F)c2)c1`, for which the growth in [1] was -30.9% (active); in assay [2], -24.3% (active); in assay [3], 4.13% (active); in [4] it was 11.7%; in [5] it was 32%; in [6] it was -58.2% (active). The growth in assay [7] was -29.7% (active); in assay [8], -4.37% (active); in assay [9], 77.9%; in assay [10], -61.7% (active).
As to `O=c1c2cc(F)cc(Cl)c2sc2c(Cl)nc3ccccc3c12`, the growth in assay [1] is 115%; in assay [2], 102%; in assay [3], 95.5%; in assay [4], 98.7%; in assay [5] it was 95%; in assay [6], 74.8%. Besides, the growth in [7] was 108%; in assay [8] it was 88.4%; in assay [9], 98.3%; in assay [10], 91.8%.
For `COC(=O)/C(=C\c1c(-c2ccccc2)[nH]c2ccccc12)S(C)(=O)=O`, the growth in assay [1] is -14.8% (active); in [2], 36.7%; in assay [3], 83.5%; in assay [4], 63.9%; in [5], 39.8%; in assay [7] it was -46% (active). In addition, the growth was -9.62% (active) in [8], -13% (active) in assay [9] and 27% in assay [10].
`CCCCc1c(CCC)c(=N)c2ccccc2n1C`: the growth was 29.9% in assay [1]; 65.5% in [2]; 99.6% in assay [3]; 73.4% in assay [4]; 99.1% in assay [5]; 90.9% in assay [7]. Moreover, the growth in [8] was 122%; in [9], 85.4%; in [10], 85.9%.
Turning to `COc1ccccc1C(=O)O/N=C(\N)Cc1cccc2ccccc12`, the growth was 73.4% in assay [1]; 78.6% in assay [2]; 95.2% in assay [3]; 62.3% in [4]; 103% in [5]; 86.7% in assay [6]. In addition, the growth is 4.24% (active) in [7], 97% in assay [8], 69.8% in assay [9] and 93.3% in assay [10].
